Data as given in PubChem BioAssay (NCI).
The panel holds about 83,000 compounds, 20% with a hit somewhere; the sample as a whole holds those more often.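 Cell lines were cultured in 96-well plates, exposed to a single compound concentration, and assessed for percent growth 48 hours later.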 A number with no mark means an inactive call. Activity calls are given as the source filed them. Rule for the calls: active = growth percent below 10; inactive = the rest.

Key:
Test in all cases: NCI-60 one-dose screen, 48 h (100 = growth as untreated, 0 = no growth, -100 = all killed)
Conditions in all cases: 10 µM unless noted
HT29 colon = system: HT29 colon
SNB-75 CNS = system: SNB-75 CNS
SNB-19 CNS = system: SNB-19 CNS
U251 CNS = system: U251 CNS
PC-3 prostate = system: PC-3 prostate
UACC-62 melanoma = system: UACC-62 melanoma
SK-MEL-28 melanoma = system: SK-MEL-28 melanoma
SK-MEL-2 melanoma = system: SK-MEL-2 melanoma
EKVX NSCLC = system: EKVX NSCLC
SN12C renal = system: SN12C renal
UO-31 renal = system: UO-31 renal
ACHN renal = system: ACHN renal
CAKI-1 renal = system: CAKI-1 renal
A498 renal = system: A498 renal
CCRF-CEM leukemia = system: CCRF-CEM leukemia
MOLT-4 leukemia = system: MOLT-4 leukemia
SR leukemia = system: SR leukemia
TK-10 renal = system: TK-10 renal

Compound: CCOC(=O)c1sc(NCC(=O)Nc2cccc([N+](=O)[O-])c2)c(C(=O)OCC)c1C
- growth (HT29 colon): -42.7% (active)
- growth (SNB-75 CNS): -37.6% (active)
- growth (SNB-19 CNS): -6.96% (active)
- growth (U251 CNS): -7.36% (active)
- growth (PC-3 prostate): -9.82% (active)
- growth (UACC-62 melanoma): -72.4% (active)
- growth (SK-MEL-28 melanoma): -30.9% (active)
- growth (SK-MEL-2 melanoma): -24% (active)
- growth (EKVX NSCLC): -22.3% (active)
- growth (SN12C renal): -11.5% (active)
- growth (UO-31 renal): -64.6% (active)
- growth (ACHN renal): -62.4% (active)
- growth (CAKI-1 renal): -17.5% (active)
- growth (A498 renal): -38% (active)
- growth (CCRF-CEM leukemia): 7.16% (active)
- growth (MOLT-4 leukemia): 6.63% (active)
- growth (SR leukemia): 19.3%

Compound: COC(=O)C(Cc1ccccc1)NS(=O)(=O)/N=C1\NC(=O)NC1=C(Cl)Cl (stereo not drawn)
- growth (HT29 colon): 127%
- growth (SNB-75 CNS): 106%
- growth (SNB-19 CNS): 94.2%
- growth (U251 CNS): 106%
- growth (PC-3 prostate): 90%
- growth (UACC-62 melanoma): 78.8%
- growth (SK-MEL-28 melanoma): 102%
- growth (SK-MEL-2 melanoma): 60.3%
- growth (EKVX NSCLC): 104%
- growth (SN12C renal): 96.8%
- growth (UO-31 renal): 81.3%
- growth (ACHN renal): 98.1%
- growth (CAKI-1 renal): 100%
- growth (CCRF-CEM leukemia): 37.8%
- growth (MOLT-4 leukemia): 79.3%
- growth (SR leukemia): 82.9%

Compound: CC1=C(C)C(=O)C(Nc2cccc(C(F)(F)F)c2)=C(Cl)C1=O
- growth (HT29 colon): 103%
- growth (SNB-75 CNS): 66.5%
- growth (SNB-19 CNS): 92.4%
- growth (U251 CNS): 79%
- growth (PC-3 prostate): 64.4%
- growth (UACC-62 melanoma): 80.2%
- growth (SK-MEL-28 melanoma): 98.3%
- growth (SK-MEL-2 melanoma): 85.8%
- growth (EKVX NSCLC): 49.4%
- growth (SN12C renal): 87.6%
- growth (UO-31 renal): 77.3%
- growth (CAKI-1 renal): 92.7%
- growth (A498 renal): 55.2%
- growth (CCRF-CEM leukemia): 5.9% (active)
- growth (MOLT-4 leukemia): 23.5%
- growth (SR leukemia): 25%

Compound: COc1ccc([C@@H]2c3[nH]c4ccccc4c3CC3C(=O)N(C4CCN(Cc5c(F)cccc5F)CC4)CC(=O)N32)c(OC)c1 (stereo partly drawn)
- growth (HT29 colon): 44% [5.26 µM]
- growth (SNB-75 CNS): 22.3% [5.26 µM]
- growth (SNB-19 CNS): 64.2% [5.26 µM]
- growth (U251 CNS): 62% [5.26 µM]
- growth (PC-3 prostate): 35.2% [5.26 µM]
- growth (UACC-62 melanoma): 78.9% [5.26 µM]
- growth (SK-MEL-28 melanoma): 60.9% [5.26 µM]
- growth (SK-MEL-2 melanoma): 74.5% [5.26 µM]
- growth (EKVX NSCLC): 51.9% [5.26 µM]
- growth (SN12C renal): 67.5% [5.26 µM]
- growth (UO-31 renal): 39.7% [5.26 µM]
- growth (TK-10 renal): 63.5% [5.26 µM]
- growth (ACHN renal): 47.6% [5.26 µM]
- growth (CAKI-1 renal): 40.4% [5.26 µM]
- growth (A498 renal): 29.4% [5.26 µM]
- growth (CCRF-CEM leukemia): 58.1% [5.26 µM]
- growth (MOLT-4 leukemia): 49% [5.26 µM]
- growth (SR leukemia): 79.4% [5.26 µM]

Compound: CSc1ccc2c(c1)N(C(=O)/C(C#N)=C/c1c[nH]c3ccccc13)c1ccccc1S2
- growth (HT29 colon): 12.2%
- growth (SNB-75 CNS): 8.61% (active)
- growth (SNB-19 CNS): 41%
- growth (U251 CNS): 42.1%
- growth (PC-3 prostate): 28.8%
- growth (UACC-62 melanoma): 41.8%
- growth (SK-MEL-28 melanoma): 58.5%
- growth (SK-MEL-2 melanoma): 35.6%
- growth (EKVX NSCLC): 34.8%
- growth (SN12C renal): 33.9%
- growth (UO-31 renal): 50.4%
- growth (TK-10 renal): 71.3%
- growth (CAKI-1 renal): 38.5%
- growth (A498 renal): 10.8%
- growth (CCRF-CEM leukemia): 19%
- growth (MOLT-4 leukemia): 30.5%
- growth (SR leukemia): 34.4%

Compound: NC(=O)c1c(NC(=O)c2ccc(C3CCCCC3)cc2)sc2c1CCC(=O)C2
- growth (HT29 colon): 2.41% (active)
- growth (SNB-75 CNS): 43.2%
- growth (SNB-19 CNS): 25.5%
- growth (U251 CNS): 10.7%
- growth (PC-3 prostate): 16.1%
- growth (UACC-62 melanoma): 26.4%
- growth (SK-MEL-28 melanoma): 31.7%
- growth (EKVX NSCLC): 14.2%
- growth (SN12C renal): 23.7%
- growth (UO-31 renal): 11.6%
- growth (TK-10 renal): 16.7%
- growth (ACHN renal): 4.68% (active)
- growth (CAKI-1 renal): -2.11% (active)
- growth (A498 renal): 67.6%
- growth (CCRF-CEM leukemia): 9.82% (active)
- growth (MOLT-4 leukemia): 11.3%
- growth (SR leukemia): 5.25% (active)

Compound: COc1cc(/C=C/C(=O)c2cc(OC)c(OC)c(OC)c2)ccc1Oc1nc(NCCO)nc(N2CCOCC2)n1
- growth (HT29 colon): -21.5% (active)
- growth (SNB-75 CNS): 15.2%
- growth (SNB-19 CNS): 12.4%
- growth (U251 CNS): -36.9% (active)
- growth (PC-3 prostate): 37.7%
- growth (UACC-62 melanoma): -4.12% (active)
- growth (SK-MEL-28 melanoma): 31.5%
- growth (SK-MEL-2 melanoma): -3.2% (active)
- growth (EKVX NSCLC): 11.2%
- growth (SN12C renal): 9.45% (active)
- growth (UO-31 renal): 20.9%
- growth (TK-10 renal): 20.9%
- growth (ACHN renal): -52.5% (active)
- growth (CAKI-1 renal): 15.6%
- growth (CCRF-CEM leukemia): 0.121% (active)
- growth (MOLT-4 leukemia): 6.72% (active)
- growth (SR leukemia): -0.481% (active)

Compound: O=C1[C@H]2Cc3c([nH]c4ccccc34)[C@@H](c3ccc(Br)cc3)N2C(=O)CN1C1CCN(Cc2ccccc2)CC1
- growth (HT29 colon): -30.9% (active)
- growth (SNB-75 CNS): 51.1%
- growth (SNB-19 CNS): 47.8%
- growth (U251 CNS): 32.3%
- growth (PC-3 prostate): 17%
- growth (UACC-62 melanoma): 84%
- growth (SK-MEL-28 melanoma): 70.3%
- growth (SK-MEL-2 melanoma): 28.8%
- growth (SN12C renal): 12.9%
- growth (UO-31 renal): 38.5%
- growth (TK-10 renal): 64.3%
- growth (CAKI-1 renal): 44.9%
- growth (A498 renal): 61%
- growth (CCRF-CEM leukemia): 15.5%
- growth (MOLT-4 leukemia): 12.7%
- growth (SR leukemia): -10.6% (active)

Compound: O=C(Nc1nc2ccc(O)cc2s1)c1cccc(C(F)(F)F)c1
- growth (HT29 colon): 102%
- growth (SNB-75 CNS): 118%
- growth (SNB-19 CNS): 95.4%
- growth (U251 CNS): 62.7%
- growth (PC-3 prostate): 58.2%
- growth (UACC-62 melanoma): 45.6%
- growth (SK-MEL-28 melanoma): 82.2%
- growth (SK-MEL-2 melanoma): 57.2%
- growth (EKVX NSCLC): 55.6%
- growth (SN12C renal): 68.9%
- growth (UO-31 renal): 33.4%
- growth (TK-10 renal): 80.8%
- growth (ACHN renal): 53%
- growth (CAKI-1 renal): 53%
- growth (A498 renal): 78.9%
- growth (CCRF-CEM leukemia): 31%
- growth (MOLT-4 leukemia): 34.6%
- growth (SR leukemia): 75.7%

Compound: COc1ccc(C(=O)c2cc(C(=O)/C=C/c3c(Cl)cccc3Cl)c3cc(C)ccn23)cc1
- growth (HT29 colon): 103%
- growth (SNB-75 CNS): 76.7%
- growth (SNB-19 CNS): 98.8%
- growth (U251 CNS): 100%
- growth (PC-3 prostate): 91.3%
- growth (UACC-62 melanoma): 94%
- growth (SK-MEL-28 melanoma): 108%
- growth (SK-MEL-2 melanoma): 101%
- growth (EKVX NSCLC): 92.1%
- growth (SN12C renal): 94.2%
- growth (UO-31 renal): 96.6%
- growth (TK-10 renal): 119%
- growth (ACHN renal): 101%
- growth (CAKI-1 renal): 89.9%
- growth (A498 renal): 86.4%
- growth (CCRF-CEM leukemia): 99.8%
- growth (MOLT-4 leukemia): 96.4%
- growth (SR leukemia): 97%

Compound: COc1ccc(NC2=CC(=O)C(C)=C(C)C2=O)cc1
- growth (HT29 colon): 109%
- growth (SNB-75 CNS): 123%
- growth (SNB-19 CNS): 99.2%
- growth (U251 CNS): 92%
- growth (PC-3 prostate): 71.5%
- growth (UACC-62 melanoma): 95.4%
- growth (SK-MEL-28 melanoma): 99.4%
- growth (SK-MEL-2 melanoma): 81.8%
- growth (EKVX NSCLC): 78.8%
- growth (SN12C renal): 86.4%
- growth (UO-31 renal): 81.2%
- growth (TK-10 renal): 156%
- growth (ACHN renal): 96.1%
- growth (CAKI-1 renal): 93.5%
- growth (A498 renal): 84.4%
- growth (CCRF-CEM leukemia): 70.1%
- growth (MOLT-4 leukemia): 75.6%
- growth (SR leukemia): 82.3%

Compound: Cn1c(SCC(=O)Nc2ccc(-c3nc4ccc([N+](=O)[O-])cc4[nH]3)cc2)nc2ccccc2c1=O
- growth (HT29 colon): 89.7%
- growth (SNB-75 CNS): 93.2%
- growth (SNB-19 CNS): 85.8%
- growth (U251 CNS): 92%
- growth (PC-3 prostate): 68.7%
- growth (UACC-62 melanoma): 75%
- growth (SK-MEL-28 melanoma): 79.4%
- growth (SK-MEL-2 melanoma): 90.7%
- growth (EKVX NSCLC): 84.5%
- growth (SN12C renal): 91.1%
- growth (UO-31 renal): 84.7%
- growth (CAKI-1 renal): 45.9%
- growth (CCRF-CEM leukemia): 86.8%
- growth (MOLT-4 leukemia): 77.5%
- growth (SR leukemia): 82.4%

Compound: COc1ccc(/C=N/NC(=O)c2[nH]c3ccc(Br)cc3c2-c2ccccc2)s1
- growth (HT29 colon): 0.251% (active)
- growth (SNB-75 CNS): 26.4%
- growth (SNB-19 CNS): 30.6%
- growth (U251 CNS): 30.2%
- growth (PC-3 prostate): 30.9%
- growth (UACC-62 melanoma): 42.4%
- growth (SK-MEL-28 melanoma): 63.6%
- growth (SN12C renal): 50%
- growth (UO-31 renal): 45.1%
- growth (TK-10 renal): 122%
- growth (ACHN renal): 27%
- growth (CAKI-1 renal): 24.5%
- growth (CCRF-CEM leukemia): 9.96% (active)
- growth (MOLT-4 leukemia): 10.4%
- growth (SR leukemia): 5.56% (active)

Compound: Cn1ccnc1C(=O)/C=C/c1ccc(NC(=O)Nc2ccc(F)cc2)cc1
- growth (HT29 colon): 11.7%
- growth (SNB-75 CNS): 39.3%
- growth (SNB-19 CNS): 33.9%
- growth (U251 CNS): 20.1%
- growth (PC-3 prostate): 53.2%
- growth (UACC-62 melanoma): 46.3%
- growth (SK-MEL-28 melanoma): 75.5%
- growth (SK-MEL-2 melanoma): 95%
- growth (SN12C renal): 53.8%
- growth (UO-31 renal): 56.6%
- growth (ACHN renal): 49.5%
- growth (CAKI-1 renal): 55.1%
- growth (CCRF-CEM leukemia): 12.6%
- growth (MOLT-4 leukemia): 11.6%
- growth (SR leukemia): 3.97% (active)
